# Screening data deposited in PubChem by several laboratories.
# In the library only some 4.7% were active in any assay of this set; here they are far more common.
# Efflux pump mplx = inhibitors of Candida antifungal efflux pumps expressed in yeast | S. cerevisiae Candida pump triplex, Nile Red efflux | inhibition, % at 10 µM | 330,000 tested, 0.44% active;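 active = plate passing quality check with inhibition over a set limit, or well fluorescence over plate mean plus 4 SD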;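 also: Nile Red retained in pooled yeast measured as flow cytometry median fluorescence; higher means more Nile Red kept so more efflux inhibition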
# PABP1 MLLE inh = inhibitors of microRNA-mediated deadenylation, human PABP1 MLLE binding. inhibition, % at 20 µM. P11940. GST-MLLE / FITC-PAM2 fluorescence polarization. AID 588489. 360,000 tested, 0.36% active; in the data active = inhibition above about 35%, passing the limit was not always enough
# eIF4H FP inh = inhibitors of RNA binding by human eIF4H; inhibition, % at 35 µM; 290,000 tested, 0.94% active; Q15056; eIF4H fluorescence polarization binding assay;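 also: calls also rest on retests at 20 µM and on dose response follow-up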
# PABP FP inh = blocks human PABP binding to poly(A) RNA; P11940; fluorescence polarization; inhibition, % at 35 µM; 290,000 tested, 1% active;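 also: calls also rest on retests at 20 µM and on dose response follow-up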
# ALR inh = blocks human ALR sulfhydryl oxidase activity; P55789; 290,000 tested, 3.8% active; AID 485317; purified ALR, DTT oxidation, H2O2 HRP-luminol luminescence; inhibition, % (no concentration beside the values);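 active = mean replicate inhibition above about 79%, with every replicate also reaching it, limit read from the data; inconclusive = only one of the two criteria met; inactive = mean below limit and not every replicate reaching it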
# Target sequence (P55789 whole entry, looked up): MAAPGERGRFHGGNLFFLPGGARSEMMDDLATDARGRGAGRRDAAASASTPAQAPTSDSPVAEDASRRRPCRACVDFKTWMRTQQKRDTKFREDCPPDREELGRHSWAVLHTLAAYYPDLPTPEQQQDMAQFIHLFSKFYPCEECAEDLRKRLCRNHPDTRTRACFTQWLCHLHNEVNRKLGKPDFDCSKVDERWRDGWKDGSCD
# SUMO HTRF inh = blocks human SUMOylation mediated by UBC9; P63279; HTRF SUMOylation assay, SAE1/SAE2 + UBC9, in vitro; inhibition, % at 35 µM; 290,000 tested, 0.36% active; in the data active = inhibition above about 50%, passing the limit was not always enough; inconclusive = no clear call, values can overlap the other calls
# Target sequence (P63279 whole entry, looked up): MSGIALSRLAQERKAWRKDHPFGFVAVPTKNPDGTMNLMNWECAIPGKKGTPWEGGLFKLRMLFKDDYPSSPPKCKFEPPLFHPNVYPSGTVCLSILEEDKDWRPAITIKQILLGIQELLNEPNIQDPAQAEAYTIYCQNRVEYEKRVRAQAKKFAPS
# Numbers stand for hits; 0 = inactive; ? = inconclusive; - = no result shown. Unless noted, no rule for the calls is given here.
SMILES,Efflux pump mplx,PABP1 MLLE inh,eIF4H FP inh,PABP FP inh,ALR inh,SUMO HTRF inh
CCOc1ccc(Cc2n[nH]c(=S)n2Cc2ccccc2)cc1,0,0,0,0,95,0
COC(=O)c1ccc(OCCN2CCCCCC2)cc1,0,0,0,0,0,0
Nc1ccccc1S(N)(=O)=O,0,0,-,-,0,-
c1ccc(Cn2ccnc2C2OCCO2)cc1,-,0,-,-,-,-
COc1cccc(CC(=O)Nc2ccccc2N2CCCC2)c1,0,0,0,0,98.0,0
CC(C)NC(=O)COc1nncc2ccccc12,0,0,0,0,99.9,0
COc1ccc(C)cc1NC(=O)c1cc2c(CO)cnc(C)c2oc1=N,0,0,0,0,86,0
COc1ccc(/C=N/NC(=O)CC(=O)NCCc2ccccc2)cc1OC,0,0,0,0,0,0
CCOc1ccc(S(=O)(=O)NCCC(=O)N2CCN(C(C)=O)CC2)cc1,-,0,-,-,-,-
Cc1cc(C(=O)O)ccc1-c1ccc(/C=C2\NC(=O)N(Cc3ccccc3Cl)C2=O)o1,0,0,0,0,0,0
CN(CC(=O)Nc1ccccc1Cl)C(=O)CSc1nc2ccccc2s1,0,0,0,0,84.7,0
Cc1[nH]nc(-c2ccc(O)cc2O)c1Oc1ccccc1,0,0,0,0,98,0
CCCc1cc(=O)oc2cc(OCC(=O)NC3CCN(Cc4ccccc4)CC3)ccc12,0,0,0,0,0,0
COc1ccc2nc3cc(Cl)ccc3c(Nc3cc(C(C)C)c(O)cc3C)c2c1,0,0,0,0,0,0
CCOc1cc(/C=C2/C(=N)N3C(=NC2=O)SN=C3S(C)(=O)=O)ccc1OS(=O)(=O)c1ccccc1,0,0,0,0,95,0
COc1ccc(N=C(N(C)C)P(=O)(N(C)C)N(C)C)cc1,0,0,0,0,99.0,0
O=C(c1cccc(F)c1)N1CCN=C1SCc1cccnc1,0,0,0,0,99.8,0
Cc1[nH]nc(-c2ccc(O)cc2O)c1-c1ccc(Cl)cc1,0,0,0,0,82,0
CCCCN1C(=O)/C(=C2\SC(N3CCCCC3)=NC2=O)c2ccccc21,0,40,0,0,0,0
Cn1cc(SCC(=O)Nc2ccc3c(c2)OCCO3)c2ccccc21,0,0,0,0,99,0
CCN(CCCNC(=O)C1CCC(=O)N1C1CCCC1)c1cccc(C)c1 (stereo unspecified),0,0,0,0,-,0
COC(=O)c1ccc2nc(-c3cccc(N)c3)cn2c1,0,0,0,0,99.2,0
CC(=O)Nc1c(C(=O)O)[nH]c2ccccc12,0,0,0,0,0,0
CCN1C(=NCCc2cccs2)N[C@@H](c2cccs2)C(C(=O)OC)=C1C,0,0,0,56,0,0
CC(C)n1c(-c2ccco2)csc1=Nc1cccnc1,0,0,0,0,92.4,0
SMILES,Efflux pump mplx,PABP1 MLLE inh,eIF4H FP inh,PABP FP inh,ALR inh,SUMO HTRF inh
O=C(NCc1ccc(Cl)c(Cl)c1)C1CCCC1,0,0,-,-,0,-
CC(OC(=O)/C=C/c1ccc2ccccc2n1)C(=O)NCc1ccccc1 (stereo unspecified),0,0,-,-,0,-
Cc1ccc(S(=O)(=O)N2C[C@H]3C(=O)C[C@@H](c4ccccc4)N(S(=O)(=O)c4ccc(C)cc4)[C@H]3C[C@H]2c2ccc(Cl)cc2)cc1,-,0,-,-,-,-
CCOC(=O)CSc1nc(C2CC2)nc2ccccc12,0,36.5,0,0,0,0
Cc1ccc(S(=O)(=O)CCC(=O)OCC(=O)NC(C)c2ccccc2)cc1 (stereo unspecified),0,0,-,-,0,-
CCOC(=O)[C@H]1[C@H]2COc3ccc(C)cc3[C@@H]2N2C(=O)c3cc(F)ccc3NC(=O)[C@@]12C,0,0,-,-,0,-
Cc1ccc(-c2nc(CS(=O)(=O)CC(=O)N3CCc4ccccc4C3)c(C)o2)cc1,0,0,0,0,0,0
CC(C)n1c(/C=C/[C@H](O)C[C@H](O)CC(=O)O)c(-c2ccc(F)cc2)c2ccccc21,0,0,-,-,99,-
O=C(NC1CC1)C1Nc2ccc(OC(F)(F)F)cc2C2C=CCC12 (stereo unspecified),0,0,-,-,0,-
COC(=O)c1sc(-c2ccc(C(C)(C)C)cc2)cc1NC(=O)c1ccccc1C(=O)O,0,0,0,0,92,0
Cc1c(NC(=O)C(C)OC(=O)CCc2c[nH]c3ccccc23)c(=O)n(-c2ccccc2)n1C (stereo unspecified),0,0,-,-,0,-
CCOC(=O)C1=C(N)n2c(s/c(=C\c3ccco3)c2=O)=C(C(=O)OCC)C1c1ccco1 (stereo unspecified),0,0,96.6,85.6,0,0
Cc1ccc(-n2[nH]c(C)c(C=Nc3ccc4[nH]c(=O)[nH]c4c3)c2=O)cc1,0,0,0,0,0,0
CCCCOc1ccc(/C=C/C(=O)OCC(=O)NC(=O)NCC(C)C)cc1OCC,0,0,0,0,0,0
Cc1noc2ncnc(N3CCCC3)c12,0,0,0,0,0,0
CCN(C(=O)COC(=O)/C=C/c1ccc(O)c(OC)c1)C1CCS(=O)(=O)C1 (stereo unspecified),0,0,0,0,98,0
CN1/C(=C\C=N\NC(=O)c2cccnc2)C(C)(C)c2ccccc21,0,0,0,0,98,0
COc1ccc(NC(C)C(=O)Nc2cccc(S(=O)(=O)N3CCOCC3)c2)cc1OC (stereo unspecified),0,0,-,-,-,-
C=C(CCC(=O)c1ccccc1)C(=O)c1ccccc1,0,0,0,0,96.6,0
Cc1ccc(NC(=S)NNc2ccc(C(=O)O)cc2[N+](=O)[O-])cc1C,0,0,-,-,99,-
CC(C)/C(=N\NS(=O)(=O)c1ccc(Br)cc1)c1cccs1,0,0,0,0,79.8,0
O=C(Cn1nnc(-c2ccccc2)n1)OCc1csc(-c2ccccc2)n1,0,0,0,0,99,0
COc1ccc(N2C(=O)CC(NNc3ncc(Cl)cc3Cl)C2=O)cc1 (stereo unspecified),0,0,0,0,84,0
COC(=O)CSc1ccc2c(N)c(C(=O)OC)sc2c1,0,0,0,0,100,0
CCN1C(=O)/C(=C\N(C)C)NC1=S,0,0,0,0,97.5,0
SMILES,Efflux pump mplx,PABP1 MLLE inh,eIF4H FP inh,PABP FP inh,ALR inh,SUMO HTRF inh
COc1ccc(-c2[nH]ncc2/C=N/NC(=O)c2ccncc2)c(OC)c1,0,0,0,0,0,0
O=C1NC(=O)/C(=C/c2ccc(-c3cc(C(=O)O)ccc3Cl)o2)S1,0,0,92,83,0,0
COc1ccc(/C=C/c2nnc(NC(=O)CSc3ccc(C)cc3)s2)cc1,0,0,0,0,-,50.1
Cc1cc(NS(=O)(=O)c2ccccc2)ccc1NS(=O)(=O)c1ccccc1,-,0,-,-,-,-
CC1CCN(CCCNC(=O)c2ccc3c(Cl)c4c(nc3c2)CCCC4)CC1,0,0,0,0,90,0
CC(=O)/C(=N/Nc1cccc(C)c1)N1CCOCC1,0,0,0,0,99.3,0
CCN1CCc2nc3ccccc3c(C(=O)Nc3ccc(F)cc3)c2C1,0,0,0,0,0,0
Nc1nnc(SCC(=O)N2CCN(c3ccccc3)CC2)s1,0,0,0,0,98.8,0
Cc1nnc(NC(=O)C(C)Sc2nnc(CNC(=O)c3ccccc3F)n2C)s1 (stereo unspecified),0,0,-,-,0,-
CCc1ccc(NC(=O)CSC2=C(C#N)C(c3ccco3)C3=C(CCCC3=O)N2)cc1 (stereo unspecified),0,0,0,0,0,0
CCOC(=O)c1ccccc1NC(=O)c1ccc2nccnc2c1,0,0,68,0,0,0
